# Sm TGR block = blocks Schistosoma mansoni thioredoxin glutathione reductase. purified TGR, DTNB reduction, TNB absorbance 405 nm. Potency, µM (titrated, usually from 114 µM), without a hit: at the top dose activity change, negative = inhibition, actives largely listed as inhibitors. actives 3% (n = 360,000). AID 485364; also: potency is read from the fitted curve at half-maximal effect; % is scaled to controls: 0 for no effect and ±100 for the full control effect; nearly all actives have a fitted effect of over 60% in size
#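 Kinetic colorimetric format: TGR-catalysed, NADPH-driven DTNB reduction monitored via TNB absorbance. Enzyme dispensed at 20 nM; compound exposure 15 min at room temperature before reaction start.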
# Shiga toxin inh = blocks Shiga toxin action in Vero cells | Vero cells, Shiga toxin protein synthesis inhibition reporter | actives 9.2% (n = 290,000) | inhibition, % at 38.7 µM; in the data active = inhibition mostly above about 28%, no sharp cut-off; inactive = mostly below about 43%; also: 0% is about no effect
# Pf growth 96h = inhibits malaria parasite growth, 96 h; P. falciparum luciferase reporter growth, 96 h; Potency, µM (highest dose often 28.7 µM), without a hit: top-dose activity change, negative = inhibition, actives largely listed as inhibitors; actives 6.9% (n = 320,000); also: potency is read from the fitted curve at half-maximal effect; % is scaled to controls: 0 for no effect and ±100 for the full control effect
#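 Erythrocytes infected with luciferase-expressing P. falciparum were dispensed at 2% hematocrit and 0.05% parasitemia (final), then incubated with compounds 96 hours at 37 C in 5% CO2. Luminescence after detection reagent addition reported growth.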
# CHX counter = affects cycloheximide protein synthesis inhibition readout, counter-screen; cell reporter, cycloheximide protein synthesis inhibition counterscreen; max response, %; actives 12% (n = 300,000); AID 2314; in the data active = max response mostly above about 13%, no sharp cut-off; inactive = mostly below about 14%; also: read at 38.3 µM for the half of the compounds with a filed dose; 0% is about no effect
# Pf growth 48h = inhibits P. falciparum growth in the first generation, 48 h | AID 504832 | P. falciparum luciferase growth in erythrocytes, 48 h | Potency, µM (highest dose often 28.7 µM), without a hit: at the top dose activity change, negative = inhibition, usual class: inhibitors | actives 5.9% (n = 310,000); also: potency is read from the fitted curve at half-maximal effect; % is scaled to controls: 0 for no effect and ±100 for the full control effect
#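 Read-out is firefly luciferase luminescence from an integrated reporter in P. falciparum, so falling signal marks reduced parasite growth. Infected erythrocytes were at 2% hematocrit and 0.1% parasitemia (final) in Albumax-supplemented RPMI 1640.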
# NS1 inh = blocks influenza NS1 protein function. Potency, µM (series often up to 46.1 µM), without a hit: at the top dose activity, positive = more growth. actives 0.4% (n = 270,000). AID 2326; calls by dose curve; also: potency is read from the fitted curve at half-maximal effect; actives are rising curves; nearly all actives have a fitted effect of over 50% in size
#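 In this qHTS, NS1 from influenza A is expressed in budding yeast, where it slows growth. Cells are switched from glucose to 2% galactose medium (pH 6.0, -URA), treated with compound, and growth recovery is read at OD600.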
# The depositor's hits bear a star; i = inactive; ? = inconclusive; nt = not tested or not shown; [ ] = remark or other dose. Most compounds without a hit are left out; they make up all but 21% or so of the library. Unless noted, calls follow the shape of the dose curve; as a rule, active = well fitted curve in the direction sought with a large enough effect; inconclusive = small, poorly fitted or top-dose-only effect, or another doubt; inactive = no such curve, though single readings can be large; an effect the other way counts as inactive or inconclusive.
SMILES,Sm TGR block,Shiga toxin inh,Pf growth 96h,CHX counter,Pf growth 48h,NS1 inh
O=C(Nc1ccc(Br)cc1F)c1cc(S(=O)(=O)NC2CCCC2)ccc1F,21%,nt,nt,nt,nt,nt
CC1CCN(c2nc(-c3ccccc3O)nc3ccccc23)CC1,-23%,-14,19%,2,?,2%
Cc1cc(NC(=O)c2cccs2)ncc1NC(=O)C(C)C,0%,39*,2.3µM*,38*,232%,-3%
Cc1ccc(OCC(=O)Nc2ccc(N3CCN(S(C)(=O)=O)CC3)cc2)cc1C,10%,-5,-29%,-3,0%,2%
CCN(CC)c1ccc(NC(=O)c2cc(Cl)ccc2OC)cc1,-7%,7,?,8,nt,-14%
COc1ccc(NC(=O)CCCC(=O)NCCc2ccc(OC)c(OC)c2)cc1,-18%,-8,?,-4,?,4%
Oc1ccc(/C=N/N(c2ccccc2)c2ccccc2)c(O)c1O,40µM*,15,23%,-3,?,10%
Cc1ccc(C2=NNC(c3cccc(F)c3)S2)cc1 (configuration not stated),0%,3,12µM*,8,i,nt
Nc1ccc(N=Nc2ccccc2)c2cccnc12,?,90*,14%,48*,50%,10%
O=C(CSc1nnc(-c2cnccn2)n1Cc1ccco1)c1ccccc1,35µM*,29,10%,-4,3%,-8%
CCOc1ccccc1NC(=O)Cn1cc(C(=O)c2cccc(OC)c2)c(=O)c2ccc(C)nc21,0%,nt,nt,nt,nt,nt
Cc1ccc(-n2nc(C)c3c(C)c(CCC(=O)NC(C)c4ccccc4)c(C)nc32)cc1 (configuration not stated),3%,-7,9.3µM*,-2,nt,-11%
Cc1ccc2c(c1)c1c(c(=O)n(Cc3ccccc3)c(=O)n1CC(=O)Nc1ccccc1C)n2C,0%,nt,nt,nt,nt,nt
COc1ccccc1Nc1nnc(SCC(=O)NC2CC2)s1,-2%,nt,?,nt,?,nt
COc1ccc(NC(=O)c2onc(C)c2Cl)cc1OC,-14%,49*,16%,51*,nt,-7%
Cc1ccccc1NS(=O)(=O)c1ccc(-c2ccc(=O)[nH]n2)o1,?,-8,13µM*,-7,2%,-2%
Cc1ccnc(N/N=C/c2ccco2)n1,-11%,47,91%,41*,nt,-1%
Cc1nc2cc(C(=O)O)ccc2n1-c1ccccc1,-20%,5,?,-2,nt,11%
O=C(Nc1ccc(O)cc1)c1ccc(NC(=O)C2CCCO2)cc1 (configuration not stated),-6%,7,?,8,20%,16%
O=C(COC(=O)c1ccc(O)cc1)NCC1COc2ccccc2O1 (configuration not stated),-18%,nt,?,nt,-11%,nt
CC1(C(=O)OCC(=O)Nc2ccccc2Cl)CC1(Cl)Cl (configuration not stated),-5%,62*,14%,18*,-22%,-33%
O=c1c(-c2ccnn2-c2ccc(F)cc2)cnc2n1CCS2,-3%,-28,nt,-1,15%,1%
CCOC(=O)N1CCC2(CC1)OC(=O)C(C)=C2C(=O)NCc1ccccc1OC,-3%,nt,nt,nt,nt,nt
CCOC(=O)c1c(CN2CCCCC2)n(C)c2cc(Br)c(OC)cc12,-24%,-28,3.3µM*,-4,?,-1%
CCc1ccc(-c2nc(SCC(=O)N3CCOCC3)n[nH]2)cc1,4%,29*,84%,11*,86%,nt
SMILES,Sm TGR block,Shiga toxin inh,Pf growth 96h,CHX counter,Pf growth 48h,NS1 inh
CC(=O)Nc1ccc(-n2cc3c(c2-c2ccc(C)cc2)c(=O)n(C)c(=O)n3C)cc1,7%,nt,nt,nt,nt,nt
COc1cc(CNc2nc3ccccc3n2C)cc(OC)c1OC,1%,-7,0%,-2,-6%,4%
Cc1cc2nc(-c3ccc(SCC(=O)Nc4ccc(S(=O)(=O)N5CCCC5)cc4)nc3)[nH]c2cc1C,2%,81*,?,36*,?,?
Cc1nn(-c2ccccc2)c2sc(C(=O)NC3CC3)cc12,2%,81*,-3%,52*,?,?
CCn1c(=O)c2ccccc2n2c(SCC(N)=O)nnc12,-1%,10,?,1,2%,-1%
C[C@@]12C(=O)N(Cc3ccc(Cl)cc3)CC(=O)N1[C@H]1c3ccccc3OC[C@@H]1[C@@H]2c1ccccc1,4%,nt,?,nt,?,nt
Cc1cc(C)nc(N2CCCC(C(=O)NCC(c3ccccc3)c3ccccc3)C2)n1 (configuration not stated),-2%,-4,?,-2,?,2%
COc1cccc(-c2cc(C(=O)NCC3CCCO3)c3cc(C)cc(C)c3n2)c1 (configuration not stated),17%,15,?,12*,?,-2%
COC(=O)c1ccc(Cl)cc1NC(=O)NCc1c(-n2cccc2)sc2c1CCCC2,0%,nt,nt,nt,nt,nt
CCCN(CCC)CCNC(=O)C1CC(=O)N(c2ccc(OC)cc2)C1c1ccc(OC)cc1 (configuration not stated),-1%,-14,1.7µM*,-3,?,-3%
O=C(/C=C/c1ccc(Br)cc1)c1ccc(NC(=O)c2ccco2)cc1,-6%,14,26%,27*,-1%,5%
CC(C)c1ccc(C2C3=C(CC(C)(C)CC3=O)NC3=C2C(=O)c2ccccc23)cc1 (configuration not stated),2%,-19,6.6µM*,-1,9.3µM*,?
CC(C)c1ccccc1N=C1SCCCN1C(=O)c1cccc(N2C(=O)CCC2=O)c1,-7%,nt,?,nt,?,nt
COc1cc2nc(CN(C)Cc3ccc(OC)c(OC)c3OC)[nH]c(=O)c2cc1OC,-3%,37*,-1%,11*,58%,-1%
COc1ccc(CC(NC(C)=O)C(=O)NC2CCN(c3nnnn3-c3ccccc3)CC2)cc1 (configuration not stated),0%,-21,9%,-4,-13%,-7%
Cc1ccc(C(=O)O/N=C/c2c(N3CCOCC3)n(C)c3ccccc23)cc1,-16%,-8,3.3µM*,-3,?,-142%
CC1CCN(Cc2ccc(NC(=O)C3CCN(c4nnc(-n5cccc5)s4)CC3)cc2)CC1,2%,-1,8%,-5,7.4µM*,-4%
CCn1cc(S(=O)(=O)N2CCN(Cc3ccc(F)cc3)CC2)cn1,-8%,2,9%,-2,-10%[5.75 µM],12%
CC1CC(NC(=O)Cc2ccc(Br)cc2)CC(C)(C)C1 (configuration not stated),29%,-5,?,-1,12µM*,-1%

# From PubChem BioAssay
